Only a selection was taken, and hits are over-represented in it overall.
Cycloheximide cs – counter-screen hit for Shiga toxin inhibitors, cycloheximide. cell reporter, cycloheximide protein synthesis inhibition counterscreen. max response, %. 12% of 300,000 active. AID 2314; in the data active = max response mostly above about 13%, no sharp cut-off; inactive = mostly below about 14%; also: read at 38.3 µM for the half of the compounds with a filed dose; 0% is about no effect
Shiga toxin inh – blocks Shiga toxin action in Vero cells. Vero cells, Shiga toxin protein synthesis inhibition reporter. inhibition, % at 38.7 µM. 9.2% of 290,000 active. AID 2315; in the data active = inhibition mostly above about 28%, no sharp cut-off; inactive = mostly below about 43%; also: 0% is about no effect
TbPYK inhibitor – T. brucei pyruvate kinase inhibition; Q57TT1; TbPYK enzyme, Kinase-Glo Plus ATP luminescence, 45 min; Potency, µM (titrated, usually from 76.8 µM), inactives show at the highest dose activity, negative = inhibition, actives largely listed as inhibitors; 0.12% of 410,000 active; also: potency is read from the fitted curve at half-maximal effect; % is scaled to controls: 0 for no effect and ±100 for the full control effect; nearly all actives have a fitted effect of over 50% in size
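Readout: single end-point luminescence (Kinase-Glo Plus, 10 min). Reaction conditions were TbPYK/substrate plus 130 uM ADP, 45 min at RT, pH 7.2 TEA buffer. No-enzyme wells served as controls, and data were normalized before concentration-response fitting.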
LmPK inhibitor – inhibitors of Leishmania mexicana pyruvate kinase. Q27686. purified LmPK, Kinase-Glo ATP luminescence, 1 h. 0.37% of 290,000 active. AID 1721. Potency, µM (top dose mostly 57.5 µM), for inactives: at the top dose activity change, negative = inhibition, most hits filed as inhibitors; also: potency is read from the fitted curve at half-maximal effect; % is scaled to controls: 0 for no effect and ±100 for the full control effect
Target sequence (Q27686 whole entry, looked up): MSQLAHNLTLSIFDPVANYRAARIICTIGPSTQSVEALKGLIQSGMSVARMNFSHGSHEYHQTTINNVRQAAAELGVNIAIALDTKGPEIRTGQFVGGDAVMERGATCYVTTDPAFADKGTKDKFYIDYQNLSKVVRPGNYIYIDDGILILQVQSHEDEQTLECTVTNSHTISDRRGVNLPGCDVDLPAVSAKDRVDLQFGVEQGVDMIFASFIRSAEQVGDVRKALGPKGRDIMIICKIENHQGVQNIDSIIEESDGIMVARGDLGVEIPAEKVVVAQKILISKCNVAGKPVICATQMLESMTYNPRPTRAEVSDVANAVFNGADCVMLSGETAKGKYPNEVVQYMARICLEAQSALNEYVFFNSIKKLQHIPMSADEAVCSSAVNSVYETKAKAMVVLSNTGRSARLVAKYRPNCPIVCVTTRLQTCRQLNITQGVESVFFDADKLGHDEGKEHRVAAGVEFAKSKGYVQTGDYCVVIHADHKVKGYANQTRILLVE
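In 50 mM imidazole pH 7.2 with 7 mM MgCl2, LmPK (0.1 nM) turned over PEP (0.5 mM) and ADP (0.1 mM) for 1 h at room temperature. Luciferase read-out of ATP.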
Giardia FBPA inh-1 – Giardia lamblia aldolase inhibition | A8B2U2 | purified Giardia FBPA | Potency, µM (highest dose often 59.6 µM), for inactives: at the highest dose activity, negative = inhibition, hits mostly inhibitors | 0.71% of 290,000 active; also: potency is read from the fitted curve at half-maximal effect; % is scaled to controls: 0 for no effect and ±100 for the full control effect; nearly all actives have a fitted effect of over 55% in size
Target sequence (A8B2U2 whole entry, looked up): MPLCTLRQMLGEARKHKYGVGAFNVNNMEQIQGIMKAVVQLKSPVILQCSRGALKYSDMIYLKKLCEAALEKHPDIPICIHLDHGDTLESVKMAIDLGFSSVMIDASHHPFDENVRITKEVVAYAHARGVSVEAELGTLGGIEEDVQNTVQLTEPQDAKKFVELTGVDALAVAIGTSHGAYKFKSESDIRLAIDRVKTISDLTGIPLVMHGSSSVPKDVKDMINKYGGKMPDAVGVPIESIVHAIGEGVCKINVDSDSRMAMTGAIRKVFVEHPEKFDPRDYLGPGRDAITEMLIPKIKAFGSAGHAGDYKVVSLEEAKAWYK
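40 nM FBPA preincubated 10 min at RT with compound (up to 57.5 uM final), then substrate plus GAPDH/TPI/NAD/arsenate coupling and diaphorase/resazurin added. Fluorescence read after 20 min at RT, 525/598 nm.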
RE007 growth inh – less growth of the S. pombe RE007 Vpr strain; S. pombe RE007 Vpr strain, BacTiter-Glo ATP luminescence, 24 h; 0.21% of 360,000 active; AID 651644; Potency, µM (highest dose often 92.2 µM), inactives show top-dose activity change, negative = less growth, hits mostly inhibitors; active = well fitted falling curve with a large enough effect; inconclusive = small, poorly fitted or top-dose-only effect; inactive = no such curve, though single readings can be large or run the other way; also: potency is read from the fitted curve at half-maximal effect; % is scaled to controls: 0 for no effect and ±100 for the full control effect; nearly all actives have a fitted effect of over 50% in size
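Fission yeast strain RE007, carrying one chromosomally integrated HIV-1 vpr copy, was seeded at OD 0.01 in PMG+AL medium with 23 nL pinned compound. After 24 h at 30 °C and 99% humidity, viability was read by BacTiter-Glo luminescence.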
Giardia growth – inhibitors of Giardia lamblia growth. 5% of 1,500 active. Potency, µM (titrated, usually from 57.5 µM), without a hit: top-dose activity change, negative = inhibition, actives largely listed as inhibitors. Giardia lamblia trophozoite growth inhibition. AID 2785. shares compounds with Giardia FBPA inh-1;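 also: potency is read from the fitted curve at half-maximal effect; trophozoites exposed to compound for 48 h at 37 °C; % is scaled to controls: 0 for no effect and ±100 for the full control effect; nearly all actives have a fitted effect of over 70% in size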
Mammalian tox – counter-screen for Giardia aldolase inhibitors: mammalian cell toxicity | shares compounds with Giardia FBPA inh-1 | mammalian cell viability counter-screen, qHTS | Potency, µM (series often up to 57.5 µM), for the others: at the top dose viability change, negative = toxicity, hits mostly inhibitors | 4% of 1,500 active;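 also: Chinese hamster ovary cells used as mammalian cytotoxicity surrogate; viability measured as cellular ATP by luminescence; potency is read from the fitted curve at half-maximal effect; compound exposure lasted 48 h before reading; % is scaled to controls: 0 for no effect and ±100 for the full control effect; nearly all actives have a fitted effect of over 60% in size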
Giardia FBPA inh-2 – confirmation of Giardia fructose-bisphosphate aldolase inhibitors | AID 2787 | Potency, µM (highest dose often 57.5 µM), for inactives: at the highest dose activity change, negative = inhibition, actives largely listed as inhibitors | 5% of 1,500 active | shares compounds with Giardia FBPA inh-1 | purified Giardia aldolase enzyme activity, qHTS; also: potency is read from the fitted curve at half-maximal effect; % is scaled to controls: 0 for no effect and ±100 for the full control effect; nearly all actives have a fitted effect of over 45% in size
Rabbit aldolase – blocks rabbit muscle aldolase in Giardia aldolase selectivity test; AID 2794; Potency, µM (highest dose often 57.5 µM), inactives show at the top dose activity, negative = inhibition, usual class: inhibitors; 4% of 1,500 active; shares compounds with Giardia FBPA inh-1; Rabbit muscle FBPA enzyme inhibition, selectivity counter-screen; also: potency is read from the fitted curve at half-maximal effect; % is scaled to controls: 0 for no effect and ±100 for the full control effect; nearly all actives have a fitted effect of over 60% in size
GAPDH counter – counter-screen for Giardia aldolase inhibitors: GAPDH coupling enzyme; GAPDH coupling enzyme counterscreen, biochemical, qHTS; shares compounds with Giardia FBPA inh-1; 6% of 1,500 active; Potency, µM (highest dose often 57.5 µM), inactives show at the highest dose activity change, negative = inhibition, most hits filed as inhibitors; AID 2795; also: potency is read from the fitted curve at half-maximal effect; % is scaled to controls: 0 for no effect and ±100 for the full control effect; nearly all actives have a fitted effect of over 55% in size
Starred values were filed as active, the others as inactive; u = inconclusive; x = no result shown; [ ] = another dose, or the depositor's remark. Unless noted, calls follow the shape of the dose curve; as a rule, active = well fitted curve in the direction sought with a large enough effect; inconclusive = small, poorly fitted or top-dose-only effect, or another doubt; inactive = no such curve, though single readings can be large; an effect the other way counts as inactive or inconclusive.

SMILES	Cycloheximide cs	Shiga toxin inh	TbPYK inhibitor	LmPK inhibitor	Giardia FBPA inh-1	RE007 growth inh	Giardia growth	Mammalian tox	Giardia FBPA inh-2	Rabbit aldolase	GAPDH counter
O=C1CSC(=S)N1N1C(=O)c2cccc([N+](=O)[O-])c2C1=O	-2	15	x	u	18µM*	x	u	5%	4%	11%	11%
Fc1cccc(Cl)c1Cn1nnc(-c2ccc(N3CCOCC3)cc2)n1	1	-4	4%	4%	4%	-5%	x	x	x	x	x
Cc1[nH]c(=S)[nH]c(=O)c1CCC1OCCO1	-5	-4	1%	4%	7.1µM*	x	7%[38.3 µM]	-2%	7%	9%	-11%
CC(=O)Nc1ccc(NC(=O)C(C)OC(=O)C2(c3ccccc3F)CCCC2)cc1 (configuration not stated)	x	x	3%	x	x	7%	x	x	x	x	x
COc1ccc2cc3cc(C(=O)NCCN4CCc5ccccc5C4)sc3nc2c1	21*	47*	4%	0%	16µM*	-4%	20%[10.4 µM]	-7%	-9%	4%	4%
O=C(O)c1ncn(Cc2ccccc2)c1C(=O)O	-4	-2	0%	-8%	7.9µM*	-8%	u	-4%	7%	3%	6%
CCCCCCCCCCC(C)=O	-5	-6	x	x	8%	x	x	x	x	x	x
CC(=O)Nc1ccc(-c2ccc(NC(C)=O)c(O)c2)cc1O	18*	33*	-7%	-10%	-29%	16%	-5%[38.3 µM]	-19%	2.6µM*	-26%	u
COc1ccc(C[C@@H]2c3cc(OC)c(OC)cc3CC[N@+]2(C)CCC(=O)OCCCCCOC(=O)CC[N@@+]2(C)CCc3cc(OC)c(OC)cc3[C@H]2Cc2ccc(OC)c(OC)c2)cc1OC	x	x	-4%[33.2 µM]	x	11%[21.7 µM]	x	x	x	x	x	x
CCOC(=O)c1c(-c2ccccc2)csc1NC(=O)C(C)NCCCN1CCOCC1 (configuration not stated)	-11	4	-4%	11%	18µM*	3%	4.5µM*	-2%	-6%	-4%	-3%
O=C(/C=C/c1ccc(Cl)cc1)NC(=S)N1C[C@H]2C[C@H](C1)c1cccc(=O)n1C2	-4	-6	-9%	-3%	7.1µM*	-11%	-22%	15%	4%	5%	4%
O=C(COC(=O)c1ccc(Cl)nc1)NCCc1ccc(Cl)cc1	x	x	-8%	x	x	3%	x	x	x	x	x
COC(=O)C1OC(=O)C2OC23[C@]2(C)C(OC(C)=O)CC4C(C)(C)C(=O)CC[C@]4(C)C2CC[C@@]13C (some centres not stated)	x	x	x	x	0%	x	x	x	x	x	x
CC1CCC2C(=O)OC(CO)CN2C1c1ccc(Br)cc1 (configuration not stated)	x	x	x	x	5%[12.9 µM]	x	x	x	x	x	x
Cc1nc(NC(=S)NC(=O)c2ccco2)sc1C(=O)N(C)C	32*	57	0%	-11%	10µM*	-11%	-5%[38.3 µM]	-14%	-2%	7%	5%
O=C(N/N=C/c1ccccn1)c1cccc(S(=O)(=O)Nc2ccccc2Cl)c1	-1	-8	-10%	-1%	16µM*	9%	u	-10%	6%	-20%	u
CC(C)(C)c1cc(Cl)ccc1OCCn1ccnc1	1	-13	-6%	-8%	18µM*	0%	5%	12%	-11%	0%	-21%
CCC1CN(C(=O)N2CCC(C(=O)NCCc3ccc(Cl)cc3)CC2)c2ccccc2O1 (configuration not stated)	x	x	0%	x	x	x	x	x	x	x	x
CN(C)CCNc1nc2sc3c(c2c(=O)n1Cc1ccccc1)CCCCC3	-1	-6	1%	2%	-2%	12%	x	x	x	x	x
CCN(C(=O)CSc1nnc(-c2cc3occc3n2C)n1-c1ccccc1C)c1ccccc1	x	x	6%	x	x	x	x	x	x	x	x
CCCn1nnc(NC(=S)NC(=O)C(C)(C)C)n1	12	20	-11%	-5%	5.6µM*	-21%	-4%[38.3 µM]	-7%	-1%	-4%	-5%
CCN(C(=O)CN1CCOCC1)C1(C)C(=O)c2ccccc2C1=O	0	14	0%	5%	-17%	-4%	x	x	x	x	x
COc1ccc2cc3cc(C(=O)NCCN4CCc5ccccc5C4)oc3nc2c1	21	36*	4%	-1%	18µM*	u	75%	-14%	-1%	-2%	4%
COC(=O)C1=C(O)/C(=C\c2cc(C)n(-c3ccc(F)cc3)c2C)N=C1C	31	75*	-4%	1%[11.5 µM]	16µM*	-10%	15%[10.4 µM]	-7%	-18%	-25%	-14%
COCCn1c(=O)c(-c2cccs2)nc2cnc(Nc3ccccc3)nc21	x	x	-6%	x	4%	x	x	x	x	x	x
SMILES	Cycloheximide cs	Shiga toxin inh	TbPYK inhibitor	LmPK inhibitor	Giardia FBPA inh-1	RE007 growth inh	Giardia growth	Mammalian tox	Giardia FBPA inh-2	Rabbit aldolase	GAPDH counter
COc1ccc2c(c1)-c1nc(/N=C/c3ccccc3O)sc1CC2	10	3	-6%	-11%	u	u	x	x	x	x	x
COc1cc(/C=C/C(=O)c2c(O)cc(C)oc2=O)cc(OC)c1O	1	-4	-14%	8%	16µM*	-12%	-3%[10.4 µM]	-12%	u	u	u
c1ccc(Nc2ccc(Nc3ccccc3)cc2)cc1	x	x	2%	x	x	-17%	x	x	x	x	x
O=C(CN1CCOCC1)Nc1c2c(nc3ccccc13)N(Cc1ccccc1)CC2	-1	-16	5%	-16%	16µM*	-19%	u	-3%	-7%	-3%	-5%
CSCC[C@H](N)C(=O)N[C@@H](CO)C(=O)N[C@@H](CCCN=C(N)N)C(=O)N1CCC[C@H]1C(=O)N[C@@H](C)C(=O)N[C@@H](CS)C(=O)N1CCC[C@H]1C(=O)N[C@@H](CC(N)=O)C(=O)N[C@@H](CC(=O)O)C(=O)N[C@@H](CCCCN)C(=O)N[C@@H](Cc1ccc(O)cc1)C(=O)N[C@@H](CCC(=O)O)C(=O)O	-6	-6	x	x	0%	x	x	x	x	x	x
N#Cc1ccccc1CSc1ccccn1	-4	23	-2%	-1%	0%	-10%	x	x	x	x	x
Cc1cc(Nc2ccc([N+](=O)[O-])cc2)nc2ccccc12	-3	19	1%	-1%	-2%	-13%	x	x	x	x	x
CCOC(=O)c1c(NC(=O)C2CCCO2)sc2c1CCC2 (configuration not stated)	-3	31	-1%	4%	4%	-27%	x	x	x	x	x
CCN(CC(=O)NCc1ccccc1Cl)CC(=O)Nc1c(F)cccc1F	-2	9	5%	-6%	18µM*	2%	44%	0%	8%	4%	11%
